Reference: PubChem BioAssay (Tox21)
“And” between values parts separate entries of the source, which are not always exact repeats. Equal values may be shown once. Inconclusive results are not listed. A call without a number means that no potency is given here. The source holds several records for some structures; these can differ, active in one and inactive in another. The source made the active and inactive calls. Unless noted, calls follow the shape of the dose curve; as a rule, active = well fitted curve in the direction sought with a large enough effect in the repeat runs; inconclusive = weak or mixed curves; inactive = no such curve, though single readings can be large; an effect the other way counts as inactive or inconclusive.

What was measured:
[1] = molecular target: Acetylcholinesterase (Homo sapiens) (UniProt P22303); test: Acetylcholinesterase (AChE) small molecule antagonists: enzyme-based qHTS assay (AID 1347397; calls by dose curve; also: nearly all actives have a fitted effect of over 55% in size); details: Potency: AChE enzyme activity inhibition
Method in brief: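 Absorbance-based detection of thiocholine with DTNB served as the read-out. Recombinant human AChE was exposed to compound for 30 min at RT before a 10 min RT incubation with acetylthiocholine.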

[2] = molecular target: Acetylcholinesterase (Homo sapiens) (UniProt P22303); test: Acetylcholinesterase (AChE) small molecule antagonists: fluorescence cell-based qHTS assay (AID 1347398; calls by dose curve; also: nearly all actives have a fitted effect of over 50% in size); details: Potency: AChE activity
Method in brief: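 Fluorimetric cell-based assay: intact SH-SY5Y cells, 30 min compound preincubation at 37 C, acetylthiocholine substrate with thiol probe Thiolite Green, 40 min RT development, fluorescence 490/520 nm.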

[3] = molecular target: Acetylcholinesterase (Homo sapiens) (UniProt P22303); test: Acetylcholinesterase (AChE) small molecule antagonists: enzyme-based qHTS assay with human liver microsomes (AID 1347399; calls by dose curve; also: nearly all actives have a fitted effect of over 60% in size); details: Potency: qHTS inhibition
Method in brief: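 Recombinant human AChE (50 mU/mL in the enzyme mix) and human liver microsomes (0.25 mg/mL final) were preincubated with compound and NADPH (0.25 mg/mL final) for 30 min at 37 C. Acetylthiocholine/DTNB was then added; thiocholine was read colorimetrically after 10 min at room temperature.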

[4] = molecular target: Cytochrome P450 2D6 (Homo sapiens) (UniProt P10635); test: Cytochrome P450 Family 2 Subfamily D Member 6 (CYP2D6) small molecule antagonists: luciferase reporter qHTS assay (AID 1671196); also: nearly all actives have a fitted effect of over 50% in size
Method in brief: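 CYP2D6 enzyme–substrate mix was held with compound for 10 min at room temperature, then NADPH regeneration solution was added and the reaction ran 1 h at room temperature. Luciferin product was detected by luminescence after 20 min with detection reagent.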

[5] = molecular target: Cytochrome P450 2C19 (Homo sapiens) (UniProt P33261); test: Cytochrome P450 Family 2 Subfamily C Member 19 (CYP2C19) small molecule antagonists: luciferase reporter qHTS assay (AID 1671197); also: nearly all actives have a fitted effect of over 65% in size
Method in brief: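 Compounds were tested on CYP2C19 activity via proluciferin conversion to luciferin. The 37C, 1 h reaction followed NADPH addition; detection reagent stopped it.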

[6] = molecular target: Cytochrome P450 1A2 (Homo sapiens) (UniProt P05177); test: Cytochrome P450 Family 1 Subfamily A Member 2 (CYP1A2) small molecule antagonists: luciferase reporter qHTS assay (AID 1671199); also: nearly all actives have a fitted effect of over 50% in size
Method in brief: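 Human CYP1A2 activity measured with a P450-Glo proluciferin substrate; compounds in DMSO preincubated 10 min at room temperature with enzyme-substrate mix, then NADPH regeneration system added for 1 h. Luciferin detection reagent, 20 min, luminescence read.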

[7] = molecular target: Voltage-gated inwardly rectifying potassium channel KCNH2 (Homo sapiens) (UniProt Q12809); test: Human Ether-a-go-go-Related Gene (hERG) channel small molecule antagonists: fluorescence cell-based qHTS assay (AID 1671200); also: nearly all actives have a fitted effect of over 50% in size
Method in brief: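 Thallium served as the potassium surrogate; its influx into dye-loaded U2OS cells carrying the channel was measured by fluorescence over 2 min.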

[8] = molecular target: Cytochrome P450 3A4 (Homo sapiens) (UniProt P08684); test: Cytochrome P450 Family 3 Subfamily A Member 4 (CYP3A4) small molecule antagonists: luciferase reporter qHTS assay (AID 1671201); also: nearly all actives have a fitted effect of over 50% in size
Method in brief: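 Relative luminescence units after 20 min with luciferin detection reagent served as read-out. Beforehand, CYP3A4 turned over a proluciferin substrate for 1 h at room temperature with NADPH regeneration, following 10 min compound preincubation.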

[9] = molecular target: Cytochrome P450 2C9 (Homo sapiens) (UniProt P11712); test: Cytochrome P450 Family 2 Subfamily C Member 9 (CYP2C9) small molecule antagonists: luciferase reporter qHTS assay (AID 1671198); also: nearly all actives have a fitted effect of over 50% in size
Method in brief: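 Enzyme-substrate mix preincubated with compound 10 min at room temperature; reaction started with NADPH regeneration solution, 1 h 37C. Luminescent luciferin product read after 20 min detection reagent.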
Potency is read from the fitted curve at half-maximal effect.

Acetylcholinesterase (Homo sapiens), sequence (P22303 whole entry, looked up): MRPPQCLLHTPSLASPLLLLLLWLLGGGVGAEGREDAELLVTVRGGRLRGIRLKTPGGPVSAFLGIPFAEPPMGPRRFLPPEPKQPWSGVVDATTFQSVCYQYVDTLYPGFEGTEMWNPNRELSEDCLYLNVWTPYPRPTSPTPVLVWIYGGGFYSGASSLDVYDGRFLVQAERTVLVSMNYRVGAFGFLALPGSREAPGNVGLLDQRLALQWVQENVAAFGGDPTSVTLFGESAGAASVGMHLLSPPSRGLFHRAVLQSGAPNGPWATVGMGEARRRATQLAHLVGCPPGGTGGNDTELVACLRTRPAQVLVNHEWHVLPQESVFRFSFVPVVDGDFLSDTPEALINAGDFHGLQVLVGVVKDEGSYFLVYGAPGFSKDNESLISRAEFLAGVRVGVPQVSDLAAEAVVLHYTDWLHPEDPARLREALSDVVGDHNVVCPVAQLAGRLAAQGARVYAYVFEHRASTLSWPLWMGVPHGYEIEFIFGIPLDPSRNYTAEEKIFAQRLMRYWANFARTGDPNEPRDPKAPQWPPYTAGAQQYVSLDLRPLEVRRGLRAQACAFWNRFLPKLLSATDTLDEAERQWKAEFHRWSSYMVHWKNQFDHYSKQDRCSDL
Cytochrome P450 3A4 (Homo sapiens), sequence (P08684 whole entry, looked up): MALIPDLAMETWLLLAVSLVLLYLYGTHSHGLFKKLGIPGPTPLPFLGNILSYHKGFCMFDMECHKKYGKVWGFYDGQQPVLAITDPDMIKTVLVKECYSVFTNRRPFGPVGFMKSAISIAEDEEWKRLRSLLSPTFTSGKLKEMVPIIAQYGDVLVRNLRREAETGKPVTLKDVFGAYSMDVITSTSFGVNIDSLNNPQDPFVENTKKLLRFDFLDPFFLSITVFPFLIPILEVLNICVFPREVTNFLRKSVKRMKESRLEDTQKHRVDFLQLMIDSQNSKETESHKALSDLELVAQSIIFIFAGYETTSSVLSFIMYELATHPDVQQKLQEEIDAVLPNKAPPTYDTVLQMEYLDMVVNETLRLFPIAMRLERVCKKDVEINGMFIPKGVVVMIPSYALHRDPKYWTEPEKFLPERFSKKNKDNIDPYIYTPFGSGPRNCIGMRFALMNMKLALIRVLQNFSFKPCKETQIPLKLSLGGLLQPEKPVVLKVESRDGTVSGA
Cytochrome P450 1A2 (Homo sapiens), sequence (P05177 whole entry, looked up): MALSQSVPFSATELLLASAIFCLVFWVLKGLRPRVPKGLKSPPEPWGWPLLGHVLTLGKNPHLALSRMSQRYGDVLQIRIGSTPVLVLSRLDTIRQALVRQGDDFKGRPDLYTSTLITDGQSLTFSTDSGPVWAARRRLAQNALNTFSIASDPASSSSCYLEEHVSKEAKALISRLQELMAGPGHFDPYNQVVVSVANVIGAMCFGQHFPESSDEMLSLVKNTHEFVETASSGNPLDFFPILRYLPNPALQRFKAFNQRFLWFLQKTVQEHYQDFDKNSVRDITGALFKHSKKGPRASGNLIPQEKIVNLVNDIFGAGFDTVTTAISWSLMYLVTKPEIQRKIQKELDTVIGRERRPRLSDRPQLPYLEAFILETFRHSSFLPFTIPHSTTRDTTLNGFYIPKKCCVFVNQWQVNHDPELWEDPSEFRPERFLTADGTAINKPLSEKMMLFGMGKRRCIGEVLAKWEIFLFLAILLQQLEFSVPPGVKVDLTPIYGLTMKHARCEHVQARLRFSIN
Cytochrome P450 2C9 (Homo sapiens), sequence (P11712 whole entry, looked up): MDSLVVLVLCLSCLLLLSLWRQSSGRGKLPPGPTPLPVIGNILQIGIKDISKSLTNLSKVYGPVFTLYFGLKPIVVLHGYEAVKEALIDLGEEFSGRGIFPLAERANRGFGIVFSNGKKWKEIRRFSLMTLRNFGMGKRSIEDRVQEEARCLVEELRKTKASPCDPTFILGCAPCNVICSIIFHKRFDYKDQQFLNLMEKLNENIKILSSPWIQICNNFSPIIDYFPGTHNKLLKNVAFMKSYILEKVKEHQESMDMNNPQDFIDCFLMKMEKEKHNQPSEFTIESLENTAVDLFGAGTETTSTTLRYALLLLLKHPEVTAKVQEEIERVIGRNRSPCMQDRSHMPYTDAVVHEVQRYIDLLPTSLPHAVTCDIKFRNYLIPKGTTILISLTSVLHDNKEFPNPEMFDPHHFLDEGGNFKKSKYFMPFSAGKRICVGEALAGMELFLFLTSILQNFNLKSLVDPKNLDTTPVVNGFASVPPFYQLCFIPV
Voltage-gated inwardly rectifying potassium channel KCNH2 (Homo sapiens), sequence (Q12809 whole entry, looked up): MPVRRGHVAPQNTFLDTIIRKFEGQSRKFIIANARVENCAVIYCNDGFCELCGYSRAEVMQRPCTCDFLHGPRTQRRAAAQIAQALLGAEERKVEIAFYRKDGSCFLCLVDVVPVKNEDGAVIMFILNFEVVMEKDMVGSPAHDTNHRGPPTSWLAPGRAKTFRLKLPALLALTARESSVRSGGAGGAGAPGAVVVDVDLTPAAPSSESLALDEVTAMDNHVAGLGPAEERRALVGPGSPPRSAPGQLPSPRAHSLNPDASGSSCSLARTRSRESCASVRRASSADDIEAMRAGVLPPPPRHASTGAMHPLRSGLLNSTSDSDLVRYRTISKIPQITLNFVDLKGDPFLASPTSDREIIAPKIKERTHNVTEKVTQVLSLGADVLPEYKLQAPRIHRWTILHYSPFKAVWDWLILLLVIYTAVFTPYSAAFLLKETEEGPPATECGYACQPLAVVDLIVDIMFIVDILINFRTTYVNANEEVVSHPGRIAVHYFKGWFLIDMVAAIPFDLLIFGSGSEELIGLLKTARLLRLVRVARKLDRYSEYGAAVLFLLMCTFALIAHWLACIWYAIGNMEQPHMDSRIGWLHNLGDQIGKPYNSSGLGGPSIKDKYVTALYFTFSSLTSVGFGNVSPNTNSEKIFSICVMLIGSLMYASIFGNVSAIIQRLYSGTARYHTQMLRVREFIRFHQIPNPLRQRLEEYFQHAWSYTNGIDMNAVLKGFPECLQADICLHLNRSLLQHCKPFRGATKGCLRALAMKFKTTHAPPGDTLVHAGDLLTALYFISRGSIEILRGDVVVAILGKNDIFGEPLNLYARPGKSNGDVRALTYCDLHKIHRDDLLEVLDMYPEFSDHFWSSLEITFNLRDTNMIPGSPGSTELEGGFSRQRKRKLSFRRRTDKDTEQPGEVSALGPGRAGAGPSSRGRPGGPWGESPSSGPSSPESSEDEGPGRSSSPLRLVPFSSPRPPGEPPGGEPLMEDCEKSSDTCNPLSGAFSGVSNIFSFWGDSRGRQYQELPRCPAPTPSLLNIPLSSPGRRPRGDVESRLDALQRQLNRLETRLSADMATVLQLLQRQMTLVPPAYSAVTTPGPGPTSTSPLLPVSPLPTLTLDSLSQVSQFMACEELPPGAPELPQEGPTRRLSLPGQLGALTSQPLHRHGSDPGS
Cytochrome P450 2C19 (Homo sapiens), sequence (P33261 whole entry, looked up): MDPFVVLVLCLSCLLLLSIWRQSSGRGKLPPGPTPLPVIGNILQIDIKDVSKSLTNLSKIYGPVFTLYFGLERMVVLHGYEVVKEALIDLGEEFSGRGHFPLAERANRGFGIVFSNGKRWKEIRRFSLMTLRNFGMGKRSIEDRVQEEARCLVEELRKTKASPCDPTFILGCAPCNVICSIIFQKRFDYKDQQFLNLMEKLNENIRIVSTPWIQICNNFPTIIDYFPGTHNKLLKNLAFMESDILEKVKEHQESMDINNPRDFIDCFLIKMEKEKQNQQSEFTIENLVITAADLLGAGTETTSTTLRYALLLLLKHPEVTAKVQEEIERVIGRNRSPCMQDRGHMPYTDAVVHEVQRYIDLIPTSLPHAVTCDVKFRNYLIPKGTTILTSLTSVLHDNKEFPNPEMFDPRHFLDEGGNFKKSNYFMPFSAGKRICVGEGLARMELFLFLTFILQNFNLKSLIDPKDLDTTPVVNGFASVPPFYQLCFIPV
Cytochrome P450 2D6 (Homo sapiens), sequence (P10635 whole entry, looked up): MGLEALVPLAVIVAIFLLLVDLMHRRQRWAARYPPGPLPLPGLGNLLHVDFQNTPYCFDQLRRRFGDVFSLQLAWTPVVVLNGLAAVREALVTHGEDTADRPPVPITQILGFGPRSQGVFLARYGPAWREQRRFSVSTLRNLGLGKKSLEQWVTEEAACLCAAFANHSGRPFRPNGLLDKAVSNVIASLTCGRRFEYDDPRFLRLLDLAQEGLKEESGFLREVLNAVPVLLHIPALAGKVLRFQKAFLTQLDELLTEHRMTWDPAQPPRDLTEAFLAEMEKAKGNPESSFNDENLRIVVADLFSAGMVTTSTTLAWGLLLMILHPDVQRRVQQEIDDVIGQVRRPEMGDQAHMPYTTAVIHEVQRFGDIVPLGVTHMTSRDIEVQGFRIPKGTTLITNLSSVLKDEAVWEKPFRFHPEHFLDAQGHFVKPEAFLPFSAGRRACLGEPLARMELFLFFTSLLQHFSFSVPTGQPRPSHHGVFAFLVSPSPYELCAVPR

SMILES	Potency [1]	Potency [2]	Potency [3]	Potency [4]	Potency [5]	Potency [6]	Potency [7]	Potency [8]	Potency [9]
N#Cc1c2ccccc2cc2ccccc12	inactive	inactive	inactive	inactive	inactive	0.2 µM (active)	inactive	inactive	
CCC[CH2][Sn]([CH2]CCC)([CH2]CCC)[CH2]CCC	inactive	inactive	inactive	20 µM (active)	35.6 µM (active)			inactive	
CCOP(=O)(OCC)Oc1cc(C)nc(C(C)C)n1	5.67 µM (active)	0.714 µM (active)	25.3 µM (active)	inactive		35.8 µM (active)	inactive	inactive	inactive
CCCCCCCCCCCCCCn1cc[n+](C)c1	50.4 µM (active) and 70.2 µM (active) and inactive	20.1 µM (active) and 31.4 µM (active) and inactive	inactive	1.13 µM (active) and 1.25 µM (active)	40 µM (active) and 78.8 µM (active)	40 µM (active) and 62.6 µM (active)	3.9 µM (active) and 6.84 µM (active) and inactive	40 µM (active)	
COc1ccc2c3c1O[C@H]1[C@H](O)CC[C@H]4[C@@H](C2)N(C)CC[C@@]341	inactive	inactive	inactive	inactive	inactive	inactive	inactive		
C=Cc1cccc(CCl)c1	inactive	inactive	inactive	inactive			inactive	inactive	inactive
COC(=O)c1ccccc1S(=O)(=O)NC(=O)Nc1nc(C)nc(OC)n1	inactive	inactive	inactive	8.88 µM (active)	35.3 µM (active)		inactive		
CCNc1nc(NC(C)C(C)C)nc(SC)n1 (stereo unspecified)	inactive	inactive	inactive	inactive	39.9 µM (active)	25.2 µM (active)	inactive	inactive	
FC(F)C(F)(F)OCC(Cn1cncn1)c1ccc(Cl)cc1Cl (stereo unspecified)	inactive	inactive	inactive	11.2 µM (active)	0.0199 µM (active)	7.06 µM (active)	inactive	0.223 µM (active)	
CN1C(=O)[C@@H](NC(=O)c2cc3ccccc3[nH]2)N=C(c2ccccc2)c2ccccc21	inactive	inactive	inactive	inactive	inactive	inactive		inactive	
C[C@H]1[C@H](c2ccc(Cl)cc2)SC(=O)N1C(=O)NC1CCCCC1	inactive	inactive	inactive	inactive	5.03 µM (active)	35.6 µM (active)	38.9 µM (active)		
O=NN(CCO)CCO	inactive	inactive	inactive	inactive	78.4 µM (active)	inactive	inactive	inactive	
COP(=S)(NC(C)C)Oc1ccc(C)cc1[N+](=O)[O-] (stereo unspecified)	inactive	inactive	inactive	44.8 µM (active)	0.283 µM (active)	11.2 µM (active)	inactive		
[O]=[Cr](=[O])([OH])[O][Cr](=[O])(=[O])[OH]	inactive	inactive	inactive	inactive	inactive	inactive	inactive	inactive	
CCN(CC)Cc1nccn1-c1ccc([N+](=O)[O-])cc1C(=O)c1ccccc1Cl	inactive	inactive	inactive	3.09 µM (active)			5.35 µM (active)		inactive
c1ccc2c(c1)cc1ccc3cccc4ccc2c1c34	inactive	inactive	inactive	inactive	inactive	0.363 µM (active)	inactive	inactive	

SMILES	Potency [1]	Potency [2]	Potency [3]	Potency [4]	Potency [5]	Potency [6]	Potency [7]	Potency [8]	Potency [9]
ClC1=C(Cl)[C@]2(Cl)[C@H]3[C@H]([C@@H]4C=C[C@H]3C4)[C@@]1(Cl)C2(Cl)Cl	inactive	inactive	inactive	35.5 µM (active) and inactive	inactive and 35.6 µM (active)	inactive		252 nM (active) and 399 nM (active)	
CCCCON=O	inactive	inactive	inactive	inactive		inactive	inactive	inactive	inactive
CCN1CCC2(CC1)COc1cc3c(cc12)N(C(=O)c1ccc(-c2ccc(-c4nnc(C)o4)cc2C)cc1)CC3	32.8 µM (active)	10.4 µM (active)	inactive	32.8 µM (active)	23.2 µM (active)	inactive	inactive	inactive	
O=S1OCC2C(CO1)C1(Cl)C(Cl)=C(Cl)C2(Cl)C1(Cl)Cl (stereo unspecified)	inactive	inactive	inactive	4 µM (active)	3.18 µM (active) and 3.56 µM (active)	inactive	21.9 µM (active) and 27.5 µM (active)	283 nM (active) and 633 nM (active)	
O=[N+]([O-])C(Br)Br	inactive	inactive	inactive	inactive	inactive	inactive	inactive	inactive	
c1ccc2nc(N3CCNCC3)ccc2c1	inactive	inactive	inactive	inactive	inactive	1.23 µM (active)	inactive		
CSC(C)(C)/C=N/O	inactive	inactive	inactive	inactive		inactive	inactive	inactive	inactive
O=[N+]([O-])c1ccc(Cl)c(Cl)c1Cl	inactive	inactive	inactive	inactive	55.6 µM (active)	8.8 µM (active)	inactive	inactive	
CN/C(=N\[N+](=O)[O-])NCc1cnc(Cl)s1	inactive	inactive	inactive	inactive		inactive	inactive		inactive
CCOC(=O)Cc1ccccc1	inactive	inactive	inactive	inactive	inactive		inactive	inactive	
CN1[C@@H]2CC[C@H]1CC(O)C2 (stereo partly specified)	inactive	inactive	inactive	inactive		inactive	inactive	inactive	inactive
CC(C)N(C(=O)CCl)c1ccccc1	inactive	20 µM (active)	inactive	inactive	39.9 µM (active)	inactive	inactive	inactive	
C[C@@H]1CC2=CC(=O)CC[C@@H]2[C@H]2CC[C@@]3(C)[C@@H](CC[C@]3(C)O)[C@@H]21	inactive	inactive	inactive	inactive	8.71 µM (active)	inactive	inactive		
CO/N=C(\C(=O)OC)c1ccccc1CO/N=C(\C)c1cccc(C(F)(F)F)c1	inactive	inactive	inactive		3.56 µM (active)	17.8 µM (active)	inactive		8.94 µM (active)
O=C(Nc1ccc(F)cc1F)c1cccnc1Oc1cccc(C(F)(F)F)c1	inactive	inactive	inactive	inactive		7.81 µM (active)	inactive		
CCCCCCC[CH2][Sn]([Cl])([Cl])[CH2]CCCCCCC	inactive	inactive	inactive		inactive	35.6 µM (active)	inactive	inactive	
